Compounds with a hit are over-represented: about 3.2% of the library has one in this group of screens.
GLP1R ag = activates the human GLP-1 receptor | P43220 | HEK293 GLP-1R CRE-luciferase, luminescence, 4-6 h; cells express a hypersensitive GLP-1R form | Potency, µM (titrated, usually from 45.6 µM), most hits filed as activators | actives 0.007% (n = 380,000)
GLP-1R inv ag = inverse agonists of human GLP-1 receptor; HEK293 GLP-1R CRE-luciferase, luminescence, 24 h; GLP-1R form is constitutively active; Potency, µM (highest dose often 38.3 µM), most hits filed as inhibitors; actives 1.6% (n = 410,000); AID 624417; further: nearly all actives have a fitted effect of over 55% in size
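Stable HEK293 clone (constitutively active GLP-1R + cAMP-response luciferase); 200 cells/uL plated, 12 h pre-culture, compound 24 hr, 37 deg C/5% CO2; detection reagent 12 min RT; luminescence.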
ClpP mod = qHTS Assay for Activators of ClpP. ATP-dependent Clp protease proteolytic subunit (Bacillus subtilis (strain 168)), P80244. purified B. subtilis ClpP, FRET peptide cleavage, 20 min. Potency, µM (series often up to 57.5 µM). actives 1.9% (n = 340,000). AID 651965, 2013; active means well fitted falling curve with a large enough effect; inconclusive means small, poorly fitted or top-dose-only effect; inactive means no such curve, though single readings can be large or run the other way; further: the source files actives as falling curves though it sought activators and does not explain the sign; nearly all actives have a fitted effect of over 65% in size
Target sequence (P80244 whole entry, looked up): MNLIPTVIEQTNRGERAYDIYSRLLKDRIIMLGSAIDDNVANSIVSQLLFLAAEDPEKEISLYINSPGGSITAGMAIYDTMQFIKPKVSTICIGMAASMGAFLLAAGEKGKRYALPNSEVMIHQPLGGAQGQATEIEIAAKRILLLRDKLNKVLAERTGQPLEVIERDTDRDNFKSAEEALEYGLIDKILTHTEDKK
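Purified B. subtilis ClpP, 10 microg/mL final in Tris/HCl pH8 with KCl, BSA, glycerol and Tween-20, cleaved an Abz/nitrotyrosine-quenched decapeptide. Fluorescence (ex 320, em 430) was read at 0 and 20 min at room temperature. Delta was normalized to 5.8 microM ADEP and DMSO/no-enzyme controls.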
HEK293 tox = cytotoxicity counter-screen for GLP-1 receptor inverse agonists | Potency, µM (top dose mostly 38.3 µM), usual class: inhibitors | actives 0.13% (n = 410,000) | HEK293 cAMP-luciferase reporter cells, luminescence, 24 h;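 further: loss of luciferase light is scored as toxicity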
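Cells in DMEM/10% Nu serum/1% pen-strep, 1536-well format. Pre-incubated 12 h, dosed with 23 nL compound, incubated a further 24 h. Luciferase detection, 12 min at room temp, luminescence.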
Hits are given with their value; – = inactive; ? = inconclusive; · = not tested or not shown; [ ] = remark or other dose. Unless noted, the call rests on the fitted dose curve; in most records, active means well fitted curve in the direction sought with a large enough effect; inconclusive means small, poorly fitted or top-dose-only effect, or another doubt; inactive means no such curve, though single readings can be large; an effect the other way counts as inactive or inconclusive.

SMILES	GLP1R ag	GLP-1R inv ag	ClpP mod	HEK293 tox
CC1CCN(C(=O)CSc2ccc(-c3ccc(F)cc3)nn2)CC1	–	?	32µM	–
O=C(CSc1nc2nc(-c3cccs3)cc(C(F)(F)F)c2c(=O)[nH]1)NCc1ccco1	–	–	8.9µM	–
O=[N+]([O-])c1cc2ncccc2c2ncccc12	–	3.16µM	–	?
COc1ccc(Cn2c(C(=O)O)c(CNCCc3cc(OC)ccc3OC)c3ccc(C)cc32)cc1	·	?	–	?
COc1ccc(NC(=O)C(=O)NCC(=O)Nc2cc(OC)ccc2OC)cc1	–	–	10µM	–
CSCCC(c1nc2ccccc2[nH]1)n1c(=O)c(-c2cc3ccccc3[nH]2)nc2ccccc21 (stereo not drawn)	·	?	?	–
Cc1ccc(-c2nc3ccccn3c2NCc2ccc3c(c2)OCO3)cc1	–	?	31.6µM	–
CCOc1ccc(NC(=O)C2CCN(c3nnc(-n4c(C)ccc4C)s3)CC2)cc1	·	–	–	–
O=C1C=C(NC2CC2)C2(CCCCC2)O1	–	–	12.6µM	–
COc1ccc(N2CCN(S(=O)(=O)c3ccc4c(c3)C(C(C)C)C(=O)N4)CC2)cc1 (stereo not drawn)	·	–	–	–
Cc1cccc(N2CCN(C(=O)c3ccc(S(=O)(=O)N(C)c4ccccc4)cc3)CC2)c1C	–	1µM	–	–
CC(C)Nc1ccc(Nc2ccnc3cc4ccccc4cc23)cc1	–	3.16µM	·	4.47µM
CCCNC1=C(C)C(=O)CC1	–	–	31.6µM	–
CC(=O)Nc1ccc(C(=O)OCC(=O)NCc2ccccc2)cc1	–	–	·	–
COCc1cc(C)nc(N2CCN(c3ccccc3)CC2)c1C#N	–	–	–	–
Cc1ccc(NC(=O)C(C)c2ccc(-c3ccccc3)c(F)c2)cc1 (stereo not drawn)	–	?	35.5µM	–
O=C1c2ccccc2NC2CCCCCN12 (stereo not drawn)	–	–	12.6µM	–
COc1nc(-c2ccc(C)cc2)ccc1-c1noc(-c2ccco2)n1	–	–	28.2µM	–
Cc1onc(-c2ccccc2Cl)c1C(=O)Nc1nnc(-c2ccc(Cl)cc2Cl)s1	–	–	–	–
CSCCC(NS(=O)(=O)c1cccs1)C(=O)Nc1ccc(C)c(Cl)c1 (stereo not drawn)	·	–	–	–
O=C(COc1ccccc1F)Nc1nnc(SCc2cc(=O)c3ccccc3[nH]2)s1	·	–	–	–
COc1ccc(/C=C(\CC(=O)O)c2nc3ccccc3o2)cc1	–	–	·	–
Cc1cc(/C=C2\SC(=S)N(Cc3ccco3)C2=O)c(C)n1-c1ccccc1	–	2.2µM	–	–
CCc1ccc(C(O)(CNCc2ccccc2)c2ccccc2)cc1 (stereo not drawn)	–	11µM	–	–
Cc1c(S(=O)(=O)N(C)C2CCCCC2)c(=O)n(C)c(=O)n1C	–	–	12.6µM	–
SMILES	GLP1R ag	GLP-1R inv ag	ClpP mod	HEK293 tox
CC(C)CCN1C(=O)c2ccc(C(=O)NCc3ccccn3)cc2C1=O	–	–	31.6µM	–
C=CCN1C(=O)c2ccc(C(=O)N(C)CC(=O)Nc3ccccc3Br)cc2C1=O	–	–	22µM	–
CCC(=O)N1c2ccccc2CC1C(=O)NCc1cc(OC)ccc1OC (stereo not drawn)	·	–	–	–
COc1ccc(OCCSc2nnc(CCNC(=O)c3ccc(Cl)c(Cl)c3)n2C)cc1	–	10µM	–	–
Cc1cccc(-c2cc(NC(=O)c3ccccc3C)n(-c3ccccc3)n2)c1	·	?	–	–
COc1ccc(NC(=O)Cn2c(-c3ccccc3)cn(-c3ccc(C)cc3)c2=O)cc1	–	10µM	–	–
CCn1cc(S(=O)(=O)c2ccccc2)c(=O)c2cc(F)c(N3CCCC3)cc21	·	–	25µM	–
CCOc1cc(CNCC(C)C)c(Cl)cc1OCC(=O)Nc1ccccc1	–	11.2µM	·	–
Cc1ccc(CNC(=O)C(=O)Nc2c3c(nn2-c2ccc(F)cc2)CSC3)cc1	·	–	–	–
O=C(NCCc1ccccc1)c1ccc(-c2ccc(F)c(F)c2)c2ccoc12	–	–	35.5µM	–
Cc1nc(NCc2ccco2)c(C#N)c2c1COC(C)(C)C2	–	–	?	–
COc1cc(C(=O)Nc2ccc3[nH]c(=O)sc3c2)cc(OC)c1OC	–	–	–	–
CC(=O)Nc1ccc(NC(=O)Nc2ccc(C)c(C)c2)cc1	–	–	–	–

From PubChem BioAssay
